Reference: PubChem BioAssay
Several values for one entry are separate records, joined by “and”; a condition that tells them apart may be missing. Identical values can stand only once. Results filed as inconclusive are left out. For some assays here: Entries with a potency or affinity are not part of this list. Activity calls are given as the source filed them. Unless noted, no rule for the calls is given here.

Columns and labels:
[1] = antimalarial activity against Dd2 strain (AID 2302;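 active = growth inhibition above 50% at the single 2 µM test dose, taken to imply half-maximal potency below 2 µM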;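 also: 0% = DMSO untreated growth and 100% = chloroquine plus artemisinin killed control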); settings: P. falciparum Dd2 in RBCs, LDH growth readout, 72 h; at 2 µM; stronger effect = higher value
[2] = human hepatoma cell viability loss – ATP luminescence, cytotoxicity control for P. falciparum antimalarial project, primary screen (AID 2303;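 active = inhibition above 50%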;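 also: 0% = DMSO wells and 100% = digitonin-killed cells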); settings: HepG2 viability, 24-48 h, at 10 µM, stronger effect = higher value
[3] = biological target: L-lactate dehydrogenase (Plasmodium falciparum (isolate CDC / Honduras)) (UniProt Q27743); test: PfLDH activity inhibition – cell lysate, 3D7 strain, counter-screen for P. falciparum growth inhibition project (AID 2304);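 also: 0% = vehicle and 100% = reference inhibitor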; settings: P. falciparum 3D7 crude extract, LDH APAD/NBT absorbance; at 2 µM; stronger effect = higher value
L-lactate dehydrogenase (Plasmodium falciparum (isolate CDC / Honduras)), sequence (Q27743 whole entry, looked up): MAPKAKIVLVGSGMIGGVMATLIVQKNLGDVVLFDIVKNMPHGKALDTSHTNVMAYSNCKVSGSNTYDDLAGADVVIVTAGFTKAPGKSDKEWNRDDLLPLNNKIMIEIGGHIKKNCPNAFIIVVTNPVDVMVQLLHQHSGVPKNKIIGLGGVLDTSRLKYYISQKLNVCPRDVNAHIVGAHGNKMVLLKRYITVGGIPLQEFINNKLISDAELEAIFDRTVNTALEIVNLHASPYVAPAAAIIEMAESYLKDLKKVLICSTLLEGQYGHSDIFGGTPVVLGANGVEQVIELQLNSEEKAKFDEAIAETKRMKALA

[4] = biological target: Calcium-dependent protein kinase 1 (Plasmodium falciparum (isolate 3D7)) (UniProt P62344); test: PfCDPK1 kinase inhibitors, biochemical, TCAMS library (AID 1159585; cut-off not given, nearly all actives have IC50 up to about 0.98 µM;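 also: inhibitors leave more ATP so luminescence rises with inhibition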); settings: recombinant PfCDPK1, Kinase-Glo ATP depletion luminescence
Calcium-dependent protein kinase 1 (Plasmodium falciparum (isolate 3D7)), sequence (P62344 whole entry, looked up): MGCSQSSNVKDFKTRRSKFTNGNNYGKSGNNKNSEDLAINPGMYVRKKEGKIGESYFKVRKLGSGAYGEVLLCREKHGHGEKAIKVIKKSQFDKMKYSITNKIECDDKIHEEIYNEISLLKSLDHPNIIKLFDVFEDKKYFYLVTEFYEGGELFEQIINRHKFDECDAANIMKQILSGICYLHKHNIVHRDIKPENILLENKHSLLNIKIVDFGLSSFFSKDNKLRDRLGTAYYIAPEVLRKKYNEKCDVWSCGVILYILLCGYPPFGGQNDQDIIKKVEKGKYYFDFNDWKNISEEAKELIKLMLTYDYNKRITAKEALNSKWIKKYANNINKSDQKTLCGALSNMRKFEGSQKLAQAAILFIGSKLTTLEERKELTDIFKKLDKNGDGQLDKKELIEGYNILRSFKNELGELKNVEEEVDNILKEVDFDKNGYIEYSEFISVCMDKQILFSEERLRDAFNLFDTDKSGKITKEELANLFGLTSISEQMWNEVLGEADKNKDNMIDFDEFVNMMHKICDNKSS

[5] = biological target: Plasmodium falciparum protein kinase 6 (PK6, PF3D7_1337100) (UniProt Q8IDW1); test: PfPK6 kinase inhibitors, biochemical, TCAMS library (AID 1159586); settings: recombinant PfPK6, Kinase-Glo ATP depletion luminescence
Plasmodium falciparum protein kinase 6 (PK6, PF3D7_1337100), sequence (Q8IDW1 1-305): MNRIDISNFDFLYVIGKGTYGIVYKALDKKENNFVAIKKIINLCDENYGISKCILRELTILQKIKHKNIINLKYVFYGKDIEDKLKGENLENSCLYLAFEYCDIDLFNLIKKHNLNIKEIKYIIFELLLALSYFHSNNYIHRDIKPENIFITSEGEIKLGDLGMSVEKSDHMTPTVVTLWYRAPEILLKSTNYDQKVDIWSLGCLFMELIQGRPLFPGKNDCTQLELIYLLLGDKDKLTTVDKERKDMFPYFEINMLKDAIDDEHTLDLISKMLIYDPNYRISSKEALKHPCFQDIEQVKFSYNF

[6] = biological target: Protein kinase 7 (PK7), Plasmodium falciparum 3D7 (PF3D7_0213400) (UniProt Q7YTF7); test: inhibition of Plasmodium PK7 catalytic activity – biochemical, TCAMS antimalarial set, Kinase-Glo luminescence (AID 1159587); settings: recombinant PfPK7, Kinase-Glo ATP depletion luminescence
Protein kinase 7 (PK7), Plasmodium falciparum 3D7 (PF3D7_0213400), sequence (Q7YTF7 1-343): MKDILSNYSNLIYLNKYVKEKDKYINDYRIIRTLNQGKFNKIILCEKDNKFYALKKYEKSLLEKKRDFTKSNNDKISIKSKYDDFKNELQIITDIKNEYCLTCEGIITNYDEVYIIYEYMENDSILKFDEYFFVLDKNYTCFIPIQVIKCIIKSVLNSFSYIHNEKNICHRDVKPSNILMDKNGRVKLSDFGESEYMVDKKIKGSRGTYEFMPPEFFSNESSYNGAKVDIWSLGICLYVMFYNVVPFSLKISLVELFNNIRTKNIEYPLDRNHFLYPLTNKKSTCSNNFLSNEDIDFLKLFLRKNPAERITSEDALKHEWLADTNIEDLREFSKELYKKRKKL

[7] = biological target: Calcium-dependent protein kinase 4 (Plasmodium falciparum (isolate 3D7)) (UniProt Q8IBS5); test: PfCDPK4 kinase inhibitors, biochemical, TCAMS library (AID 1159588; cut-off not given, nearly all actives have IC50 up to about 0.91 µM); settings: recombinant PfCDPK4, Kinase-Glo ATP depletion luminescence
Calcium-dependent protein kinase 4 (Plasmodium falciparum (isolate 3D7)), sequence (Q8IBS5 whole entry, looked up): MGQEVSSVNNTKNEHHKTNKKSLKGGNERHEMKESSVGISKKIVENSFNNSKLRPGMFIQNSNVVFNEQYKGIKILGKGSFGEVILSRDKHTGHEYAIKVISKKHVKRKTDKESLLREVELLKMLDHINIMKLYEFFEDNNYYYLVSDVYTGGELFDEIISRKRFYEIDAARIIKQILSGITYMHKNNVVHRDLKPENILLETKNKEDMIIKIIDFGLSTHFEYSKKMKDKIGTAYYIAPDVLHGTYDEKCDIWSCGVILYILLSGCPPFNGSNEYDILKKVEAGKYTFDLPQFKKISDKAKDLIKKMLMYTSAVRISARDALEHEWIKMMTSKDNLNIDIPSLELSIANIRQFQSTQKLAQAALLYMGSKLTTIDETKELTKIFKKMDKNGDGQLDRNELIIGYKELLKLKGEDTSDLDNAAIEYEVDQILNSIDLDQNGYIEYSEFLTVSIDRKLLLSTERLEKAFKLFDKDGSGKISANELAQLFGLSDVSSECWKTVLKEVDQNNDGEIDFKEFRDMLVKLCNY

[8] = compounds altering viability of human ES cells (AID 493140); settings: human embryonic stem cell survival screen; stronger effect = higher value;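 also: cells exposed to compounds for four days before counting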
[9] = biological target: 6-phosphogluconate dehydrogenase, decarboxylating (Homo sapiens) (UniProt P52209); test: inhibition of human phosphogluconate dehydrogenase – biochemical, recombinant enzyme, NADPH absorbance, primary screen (AID 1159550;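 active = at least 20% inhibition of 6-phosphogluconate dehydrogenase activity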); settings: recombinant 6PGD, NADPH absorbance 341 nm; at 10 µM; stronger effect = higher value
6-phosphogluconate dehydrogenase, decarboxylating (Homo sapiens), sequence (P52209 whole entry, looked up, the tested form may be a part): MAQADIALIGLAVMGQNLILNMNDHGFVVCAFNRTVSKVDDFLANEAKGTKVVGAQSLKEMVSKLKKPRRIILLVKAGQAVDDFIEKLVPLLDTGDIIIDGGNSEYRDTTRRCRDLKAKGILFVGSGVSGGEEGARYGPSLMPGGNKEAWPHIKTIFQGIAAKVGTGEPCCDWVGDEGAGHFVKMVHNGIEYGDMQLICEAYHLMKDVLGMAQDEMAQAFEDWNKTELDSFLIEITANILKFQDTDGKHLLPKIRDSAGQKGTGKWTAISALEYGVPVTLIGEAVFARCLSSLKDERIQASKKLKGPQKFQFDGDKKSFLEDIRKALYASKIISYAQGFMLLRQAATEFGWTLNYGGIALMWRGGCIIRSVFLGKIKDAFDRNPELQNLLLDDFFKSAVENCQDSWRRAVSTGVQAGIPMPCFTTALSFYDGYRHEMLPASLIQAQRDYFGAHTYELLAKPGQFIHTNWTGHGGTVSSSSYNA

[10] = biological target: Mitogen-activated protein kinase 7 (Homo sapiens) (UniProt Q13164); test: Gal4-ERK5 driven luciferase induction – cell-based, HTS, primary screen (AID 1508626;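 active = luciferase signal above three times the same-plate solvent-only control wells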;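 also: luciferase driven by Gal4-ERK5 fusion binding five Gal4 sites before minimal TATA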); settings: HeLa Gal4-ERK5 transactivation, 18 h, at 5 µM, stronger effect = higher value
Mitogen-activated protein kinase 7 (Homo sapiens), sequence (Q13164 whole entry, looked up, the tested form may be a part): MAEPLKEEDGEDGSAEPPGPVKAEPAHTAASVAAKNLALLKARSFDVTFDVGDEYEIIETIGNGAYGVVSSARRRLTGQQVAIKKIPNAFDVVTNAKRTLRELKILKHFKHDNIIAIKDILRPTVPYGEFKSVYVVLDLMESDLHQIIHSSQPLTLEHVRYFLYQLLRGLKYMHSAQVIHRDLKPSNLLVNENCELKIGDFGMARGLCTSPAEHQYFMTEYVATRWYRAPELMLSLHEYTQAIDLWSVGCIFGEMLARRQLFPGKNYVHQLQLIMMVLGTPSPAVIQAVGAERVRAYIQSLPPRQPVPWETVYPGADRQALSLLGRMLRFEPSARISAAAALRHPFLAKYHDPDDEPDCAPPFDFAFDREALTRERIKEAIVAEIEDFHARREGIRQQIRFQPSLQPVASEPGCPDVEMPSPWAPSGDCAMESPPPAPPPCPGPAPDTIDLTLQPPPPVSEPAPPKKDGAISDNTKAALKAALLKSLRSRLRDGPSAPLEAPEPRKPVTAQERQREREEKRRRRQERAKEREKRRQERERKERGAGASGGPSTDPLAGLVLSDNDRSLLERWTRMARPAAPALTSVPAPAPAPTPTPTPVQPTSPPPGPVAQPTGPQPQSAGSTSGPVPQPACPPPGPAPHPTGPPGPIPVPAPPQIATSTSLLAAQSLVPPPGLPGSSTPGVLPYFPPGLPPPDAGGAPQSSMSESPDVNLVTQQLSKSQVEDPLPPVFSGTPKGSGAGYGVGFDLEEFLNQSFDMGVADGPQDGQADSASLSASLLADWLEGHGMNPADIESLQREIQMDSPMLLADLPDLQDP

[11] = biological target: ATP-dependent translocase ABCB1 (Homo sapiens) (UniProt P08183); test: P-glycoprotein substrate transport blockade – cell-based (AID 377; in the data active = fluorescence slope change above about 50%); settings: MDR1-expressing cells, fluorescent substrate accumulation slope; stronger effect = higher value; concentration not given here
ATP-dependent translocase ABCB1 (Homo sapiens), sequence (P08183 whole entry, looked up): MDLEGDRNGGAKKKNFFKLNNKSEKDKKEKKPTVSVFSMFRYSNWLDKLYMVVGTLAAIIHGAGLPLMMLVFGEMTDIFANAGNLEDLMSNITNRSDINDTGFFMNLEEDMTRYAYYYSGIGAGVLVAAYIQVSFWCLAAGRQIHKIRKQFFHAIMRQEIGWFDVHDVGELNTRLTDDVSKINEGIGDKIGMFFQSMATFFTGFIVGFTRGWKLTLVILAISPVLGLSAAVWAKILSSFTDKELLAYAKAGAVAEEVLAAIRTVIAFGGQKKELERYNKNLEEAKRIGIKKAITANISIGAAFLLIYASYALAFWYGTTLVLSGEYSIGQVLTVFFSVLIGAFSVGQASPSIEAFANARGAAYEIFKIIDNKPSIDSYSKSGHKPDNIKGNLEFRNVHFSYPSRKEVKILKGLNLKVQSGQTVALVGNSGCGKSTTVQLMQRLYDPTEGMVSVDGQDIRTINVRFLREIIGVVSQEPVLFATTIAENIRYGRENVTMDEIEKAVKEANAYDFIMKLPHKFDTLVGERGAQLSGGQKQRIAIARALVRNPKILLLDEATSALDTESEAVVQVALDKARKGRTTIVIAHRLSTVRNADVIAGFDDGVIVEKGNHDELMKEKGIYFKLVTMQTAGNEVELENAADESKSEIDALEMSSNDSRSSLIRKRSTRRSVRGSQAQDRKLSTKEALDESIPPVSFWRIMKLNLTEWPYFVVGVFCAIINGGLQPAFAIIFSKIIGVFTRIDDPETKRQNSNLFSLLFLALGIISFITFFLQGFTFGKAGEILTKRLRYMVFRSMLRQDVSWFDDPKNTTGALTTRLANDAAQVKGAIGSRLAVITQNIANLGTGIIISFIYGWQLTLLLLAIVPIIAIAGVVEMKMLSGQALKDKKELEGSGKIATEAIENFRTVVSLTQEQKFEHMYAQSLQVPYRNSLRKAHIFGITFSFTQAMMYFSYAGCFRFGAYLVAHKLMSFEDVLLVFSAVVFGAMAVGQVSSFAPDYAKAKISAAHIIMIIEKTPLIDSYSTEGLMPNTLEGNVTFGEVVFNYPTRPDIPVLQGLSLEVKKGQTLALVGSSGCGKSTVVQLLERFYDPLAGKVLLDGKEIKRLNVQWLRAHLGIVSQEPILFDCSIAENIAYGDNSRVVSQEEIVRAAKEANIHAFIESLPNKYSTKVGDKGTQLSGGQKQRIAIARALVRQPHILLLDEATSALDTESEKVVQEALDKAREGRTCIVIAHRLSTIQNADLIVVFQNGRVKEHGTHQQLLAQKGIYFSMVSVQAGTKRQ

[12] = P. berghei load reduction in hepatocytes – cell-based, HepG2, luciferase luminescence, HepG2 viability, primary screen (AID 624349; in the data active = parasite load remaining mostly below about 12%, no sharp cut-off; inactive = mostly above about 10%;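 also: 100% = mean of DMSO negative control wells on the same plate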); settings: P. berghei liver stage in HepG2, luciferase luminescence, concentration not given here; parasite load remaining: stronger effect = lower value; viability: measured here: HepG2 viability without parasites
[13] = viability loss with induced miR-34 in A549 – imaging, A549 dox-inducible miR-34, nuclei and caspase counts, primary screen (AID 1347080;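 active = compounds whose cell count with miR-34 switched on is under 0.7 times the count with it off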); settings: A549 miR-34 inducible, Hoechst nuclei count, 48 h
[14] = inhibition of 3D7 malaria parasite growth – strain 3D7 (AID 2306);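 also: 0% = DMSO wells and 100% = chloroquine plus artemisinin control wells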; settings: P. falciparum 3D7 erythrocytic growth, LDH absorbance, 72 h; at 2 µM; stronger effect = higher value
[15] = system: Aerobactin synthetase IucA (Klebsiella pneumoniae); test: inhibition of K. pneumoniae IucA enzyme – biochemical, Tocris library, absorbance (AID 1345561); settings: purified IucA enzyme assay, absorbance (OD) read-out; stronger effect = lower value;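 tested at 8 µM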;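 also: 100% = enzyme without compound and 0% = no enzyme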
[16] = galactose survival enhancers in mitochondrial complex I cybrids – cell-based, galactose medium, ATP luminescence, primary screen (AID 1645843;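 active = z-score of at least 1.8 in each of two replicates, scored against plate mean and spread of sample wells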;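 also: positive z means more ATP and so rescue of galactose-driven cybrid death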); settings: complex I mutant cybrid cells, 72 h, stronger effect = higher value
[17] = biological target: NAD(+) hydrolase SARM1 (Homo sapiens) (UniProt Q6SZW1); test: blocking NAD cleavage by SARM1 SAM-TIR – cell lysate, NAD-Glo luminescence (AID 1508614;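 active = compound whose remaining NAD level is above about 45 nM, limit read from the data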;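 also: higher remaining NAD means stronger inhibition of SARM1 NADase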); settings: SAM-TIR HEK293T lysate NADase, at 1 µM, stronger effect = higher value
[18] = measured here: relative caspase fold change +Dox/-Dox
[19] = measured here: total cells with miR-34 induction, stronger effect = lower value
[20] = measured here: total cells without miR-34 induction

Which growth inhibition [1] does the source give for `C=CC12CCN(CC1)C(C(O)c1ccnc3ccc(OC)cc13)C2` (stereo unspecified) here?
The growth inhibition was 72% (active).

And the inhibition [2]?
Its inhibition is -6% (inactive).

And the inhibition [3]?
Its inhibition is -9% (inactive).

What about the outcome [4] of the same molecule?
The outcome was “inactive”.

What about the outcome [5] of the same molecule?
Its outcome is “inactive”.

And the outcome [6]?
The outcome was “inactive”.

And the outcome [7]?
Its outcome is “inactive”.

With `CC(N)C(O)c1ccc(O)c(O)c1` (stereo unspecified) as the molecule, how does the survival [8] read?
Its survival is 3.67 (inactive).

And the inhibition [9]?
Its inhibition is -5.53% (inactive).

What does the source list for `O=C(O)COc1cc(Cl)c(Cl)cc1Cl`?
inhibition [9]: 6.47% (inactive); luciferase signal [10]: 60 AU (inactive)

Which fluorescence slope change [11] does the source give for `COc1ccc(CC2c3cc(OC)c(OC)cc3CCN2C)cc1OC` (stereo unspecified) here?
Its fluorescence slope change is 206% (active).

And the survival [8]?
The survival was 6.67 (inactive).

What about the parasite load remaining [12] of the same molecule?
The parasite load remaining was 122% (inactive) and 66.2% (inactive).

And the viability [12]?
The viability was 98.7% and 71.4%.

And the inhibition [9]?
The inhibition was -3.74% (inactive).

What about the fold change ([13]; stronger effect = lower value) of the same molecule?
Its fold change is 0.878 (inactive).

What about the fold change [13, 18] of the same molecule?
The fold change was 1.5.

And the cell count [13, 19]?
The cell count was 9520.

What about the cell count [13, 20] of the same molecule?
The cell count was 10800.

For `C[C@H]1CC[C@]2(NC1)O[C@H]1C[C@H]3[C@@H]4CC[C@H]5C[C@@H](O)CC[C@]5(C)[C@H]4CC[C@]3(C)[C@H]1[C@@H]2C`, which fluorescence slope change [11] is on record?
The fluorescence slope change was 83.2% (active).

And the parasite load remaining [12]?
Its parasite load remaining is 75.2% (inactive).

And the viability [12]?
Its viability is 101%.

And the inhibition [9]?
Its inhibition is -31.5% (inactive).

What about the fold change ([13]; stronger effect = lower value, cell number ratio, induced over uninduced) of the same molecule?
Its fold change is 0.873 (inactive).

What about the fold change [13, 18] of the same molecule?
Its fold change is 1.03.

What about the cell count [13, 19] of the same molecule?
The cell count was 9790.

And the cell count [13, 20]?
The cell count was 11200.

And the luciferase signal [10]?
Its luciferase signal is 104 AU (inactive).

Which growth inhibition [1] does the source give for `COC(=O)/C=C/C(=O)N[C@@H]1CC[C@@]2(O)[C@H]3Cc4ccc(O)c5c4[C@@]2(CCN3CC2CC2)[C@H]1O5` here?
Its growth inhibition is 66% (active).

What about the inhibition [2] of the same molecule?
Its inhibition is 9% (inactive).

And the inhibition [3]?
The inhibition was -2% (inactive).

What about the growth inhibition [14] of the same molecule?
The growth inhibition was 95% (active).

What about the outcome [4] of the same molecule?
Its outcome is “inactive”.

What about the outcome [5] of the same molecule?
The outcome was “inactive”.

And the outcome [6]?
The outcome was “inactive”.

What about the outcome [7] of the same molecule?
Its outcome is “inactive”.

And the remaining activity [15]?
Its remaining activity is 109% (inactive).

And the fold change ([13]; stronger effect = lower value)?
Its fold change is 0.925 (inactive).

What about the fold change [13, 18] of the same molecule?
The fold change was 0.877.

And the cell count [13, 19]?
Its cell count is 7410.

And the cell count [13, 20]?
The cell count was 8010.

What about the z-score [16] of the same molecule?
Its z-score is -0.405 (inactive).

Which inhibition [9] does the source give for `C[C@@H](CO)NC(=O)[C@@H]1C=C2c3cccc4[nH]cc(c34)C[C@H]2N(C)C1` here?
Its inhibition is -3.88% (inactive).

What about the remaining NAD [17] of the same molecule?
The remaining NAD was 10 nM (inactive).

And the luciferase signal [10]?
The luciferase signal was 20 AU (inactive).

For `CC(=O)O[C@@H]1C[C@H]2C(C)(C)C(=O)C=C[C@]2(C)[C@H]2CC[C@]3(C)C(=CC(=O)O[C@H]3c3ccoc3)[C@@]21C`, which inhibition [9] is on record?
Its inhibition is 4.47% (inactive).

What about the luciferase signal [10] of the same molecule?
Its luciferase signal is 44 AU (inactive).

What does the source list for `C[C@@H]1CC[C@@]2(NC1)O[C@H]1C[C@H]3[C@@H]4CC=C5C[C@@H](O)CC[C@]5(C)[C@H]4CC[C@]3(C)[C@H]1[C@@H]2C`?
parasite load remaining [12]: 86.7% (inactive); viability [12]: 95.9%; inhibition [9]: 11.8% (inactive); fold change ([13]; stronger effect = lower value): 0.905 (inactive); fold change [13, 18]: 1.06; cell count [13, 19]: 9310; cell count [13, 20]: 10300; luciferase signal [10]: 48 AU (inactive)
